These results are taken from PubChem BioAssay.

Several values for one entry are separate records, joined by “and”; a condition that tells them apart may be missing. Identical values can stand only once. Activity calls are given as the source filed them. Unless noted, how the calls were made is not given here.

Assay [1] is described as follows: circadian clock period modulators, cell-based, LOPAC library, luminescence reporter (AID 2774).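 Further: values are relative to mean of DMSO wells on each plate.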 The settings on record: circadian reporter cells, at 7 µM, actives lie on both sides.
Assay [2] relates to Hepatitis C virus NS3 helicase. The assay is described as follows: HCV NS3 helicase inhibitors, primary screen, biochemical, fluorescence polarization, LOPAC1280 library (AID 687035; in the data active means inhibition above about 37%). As to conditions: Purified HCV NS3 helicase, Cy5-dT15 ssDNA binding fluorescence polarization; stronger effect = higher value; concentration not given here.
A short description of assay [3]: Cy5 fluorescence quenching or enhancement artefacts, artefact control for HCV NS3 helicase inhibitor project, biochemical, LOPAC1280 (AID 687037). The settings on record: Cy5-DNA-NS3h complex fluorescence interference counterscreen.
Assay [4] relates to Aerobactin synthetase IucA (Klebsiella pneumoniae). Briefly: IucA aerobactin synthetase inhibitors, biochemical, Tocris library, absorbance (AID 1345561).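 Further: 100% = enzyme without compound and 0% = no enzyme.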 The settings on record: purified IucA enzyme assay, absorbance (OD) read-out; stronger effect = lower value;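 tested at 8 µM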.
Assay [5] in a line: sensitizers of A549 cells to miR-34 induction, primary screen, imaging, A549 dox-inducible miR-34, nuclei and caspase counts (AID 1347080;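 active means compounds whose cell count with miR-34 switched on is under 0.7 times the count with it off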). As to conditions: A549 miR-34 inducible, Hoechst nuclei count, 48 h.
A short description of assay [6]: phospholipid biosynthesis inhibitors in animal cells, primary screen, cell-based, LOPAC library, screen 4 (AID 1347384). As to conditions: phospholipid biosynthesis inhibition screen, at 10 µM.
Assay [7] in a line: viability rescue of complex I mutant cybrids, primary screen, cell-based, galactose medium, ATP luminescence (AID 1645843;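 active means z-score of at least 1.8 in each of two replicates, scored against plate mean and spread of sample wells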;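 further: positive z means more ATP and so rescue of galactose-driven cybrid death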). As to conditions: complex I mutant cybrid cells, 72 h, stronger effect = higher value.
A short description of assay [8]: inhibitors of Cryptococcus chitosan production, flow cytometry, Cibacron Brilliant Red staining (AID 1347148).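 Further: compound exposure lasted three days at 37 degrees C.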 The settings on record: Cryptococcus neoformans chitosan, stronger effect = lower value; at 10 µM unless noted.
Assay [9] in a line: liver-stage malaria parasite growth inhibition, primary screen, cell-based, HepG2, luciferase luminescence, HepG2 viability (AID 624349; in the data active means parasite load remaining mostly below about 12%, no sharp cut-off; inactive means mostly above about 10%;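 further: 100% = mean of DMSO negative control wells on the same plate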). The settings on record: P. berghei liver stage in HepG2, luciferase luminescence, concentration not given here; parasite load remaining: stronger effect = lower value; viability: measured here: HepG2 viability without parasites.
The nature of assay [10]: modifiers of HSF1 nuclear foci, imaging, Selleck Cancer Library (AID 1347162; in the data active means plate-normalised HSF1 focus index below about 0.46). As to conditions: human cells, at 10 µM; SSMD: measured here: HSF1 foci SSMD mean; cell count: measured here: cell number; plate-normalised HSF1 focus index: stronger effect = lower value.
Assay [11] is described as follows: LFS_MB_P medulloblastoma growth inhibition, cell-based, chromothripsis tumors, cisplatin or BGB combos (AID 1671449; in the data active means inhibition above about 80%;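 further: cells exposed for 96 hours; 0% = vehicle DMSO and 100% = killing by high DMSO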). As to conditions: LFS_MB_P medulloblastoma cells.
Assay [12] is described as follows: HDN33 neuroblastoma growth inhibition, cell-based, chromothripsis tumors, cisplatin or BGB combos (AID 1671450; in the data active means inhibition above about 80%;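 further: cells exposed to compound for four days; 0% = vehicle DMSO and 100% = cell killing by high DMSO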). As to conditions: HDN33 neuroblastoma cells, stronger effect = higher value.
Assay [13] can be described thus: ICB984 medulloblastoma cell growth inhibition, synergistic combos for chromothripsis tumors, cisplatin or BGB combos (AID 1671451).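 Further: cells exposed for 96 hours before readout; 0% = vehicle DMSO and 100% = killing by high DMSO.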 As to conditions: ICB984 medulloblastoma cells, drug combinations, stronger effect = higher value.
Assay [14] is described as follows: HTB85 osteosarcoma cell growth inhibition, synergistic combos for chromothripsis tumors, BGB or cisplatin IC20 combos (AID 1671453; in the data active means inhibition above about 80%;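 further: cells exposed for 96 hours before readout; 0% = vehicle DMSO and 100% = high DMSO killing control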). The settings on record: HTB85 osteosarcoma cells, drug combinations, stronger effect = higher value.
Assay [15] is described as follows: MDA-MB-436 breast carcinoma cell growth inhibition, synergistic combos for chromothripsis tumors, BGB or cisplatin combos (AID 1671458).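 Further: cells exposed for 96 hours; 0% = vehicle DMSO and 100% = killing by high DMSO.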 As to conditions: MDA-MB-436 breast carcinoma growth inhibition, drug combinations, stronger effect = higher value.
Assay [16] in a line: growth inhibition of BT084 medulloblastoma cells, cell-based, ICGC_MB145, cisplatin and BGB IC40 combos (AID 1671461; in the data active means inhibition above about 80%;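 further: cells exposed to drugs for 96 hours; 0% = vehicle DMSO and 100% = high DMSO full killing control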). As to conditions: drug combinations, stronger effect = higher value.
The nature of assay [17]: growth inhibition of RCMB18 medulloblastoma cells, cell-based, cisplatin and BGB IC40 combos (AID 1671462; in the data active means inhibition above about 80%;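 further: cells exposed to compound for four days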). As to conditions: stronger effect = higher value.
Setting [18] is: stronger effect = lower value, cell number ratio, induced over uninduced.
The mark [19] stands for this setting: measured here: relative caspase fold change +Dox/-Dox.
Where [20] appears, read: measured here: total cells with miR-34 induction, stronger effect = lower value.
[21] abbreviates: measured here: total cells without miR-34 induction.

Turning to `NC(=O)CNCCC(c1ccccc1)c1ccccc1`, the period change in assay [1] is -0.275 h (inactive). The inhibition in assay [2] is 0% (inactive). The fluorescence ratio (interference) in assay [3] is 1.1 (inactive). For the same compound, the remaining activity in [4] was 72.6% (inactive). Moreover, the fold change in [5] (setting [18]) was 0.993 (inactive) and 0.866 (inactive); in [5] (setting [19]) it was 1.46 and 1.33. Moreover, the cell count in [5] (setting [20]) is 9880 and 8250; in assay [5] (setting [21]), 9950 and 9520. The outcome in assay [6] was inactive. In addition, the z-score in assay [7] was -0.185 (inactive) and 0.085 (inactive).
`O=C(NCCCCCCNC(=O)ON=C1CCCCC1)ON=C1CCCCC1`: in [4], the remaining activity was 126% (inactive). Also, the fold change in assay [5] (setting [18]) was 0.722 (inactive) and 0.829 (inactive); in assay [5] (setting [19]), 1.07 and 1.04. The cell count in [5] (setting [20]) is 3570 and 6850; in assay [5] (setting [21]), 4940 and 8260. For the same compound, in assay [8], the fold fluorescence is 7.89 [at 126.7 µM] (inactive). The z-score in assay [7] is -0.255 (inactive).
On to `N.N.O=C(O)C1(C(=O)O)CCC1.[Pt]`, for which the parasite load remaining in assay [9] is 105% (inactive) and 45.1% (inactive). Moreover, the viability in assay [9] was 75.3% and 97.1%. Besides, the remaining activity in [4] was 100% (inactive). Also, the fold change in assay [5] (setting [18]) was 0.91 (inactive) and 1.06 (inactive); in assay [5] (setting [19]) it was 1.49 and 3.05. In addition, the cell count in assay [5] (setting [20]) is 7500 and 6220; in [5] (setting [21]) it was 8240 and 5890; in assay [10], 7840. Besides, in [10], the SSMD turned out to be 2.09. The plate-normalised HSF1 focus index in assay [10] was 1.08 (inactive). For the same compound, in assay [7], the z-score was -0.15 (inactive). Besides, the inhibition in assay [11] (at 0.5 µM, stronger effect = higher value) was -25.8% (inactive) and -25% (inactive); in assay [11] (measured here: combination with BGB IC20, at 0.005 µM), -21.9% and -15.8%; in [11] (measured here: combination with BGB IC40, at 0.005 µM), -33.4% and -11.2%; in assay [11] (measured here: combination with BGB IC40, at 0.05 µM) it was -8.87% and -31.1%; in [11] (measured here: combination with cisplatin, at 0.5 µM, stronger effect = higher value), -41.1% and -20.3%; in [11] (measured here: combination with cisplatin, at 5 µM, stronger effect = higher value), -26.5% and -12.9%. Also, the inhibition in [12] (BGB combo, at 5 µM) was -9.54% and -0.176%; in [12] (at 0.5 µM), -16.9% (inactive) and -34.4% (inactive); in assay [12] (cisplatin combo, at 5 µM), -4.51% and -16.2%; in [12] (measured here: with BGB IC20 combination, at 0.5 µM) it was -16.3% and -33.3%; in [12] (measured here: with cisplatin IC20 combination, at 0.5 µM), 7.01% and -41.5%; in assay [12] (single agent, at 5 µM), -8.33% and -8.24%. Moreover, the inhibition in assay [13] (BGB IC20 combo, at 0.005 µM) is -23.8% and 9.43%; in assay [13] (BGB IC40 combo, at 0.005 µM), -28.7% and -26%; in [13] (BGB IC40 combo, at 0.05 µM), -33.8% and -31.4%; in [13] (at 0.5 µM), -17.7% (inactive) and -35.2% (inactive); in assay [13] (cisplatin combo, at 0.05 µM), -33.8% and -36.1%; in assay [13] (cisplatin combo, at 0.5 µM), -26.5% and -43.2%. Besides, the inhibition in assay [13] (cisplatin combo, at 5 µM) was -41.9% and -11%; in assay [13] (measured here: 5 uM single agent, at 5 µM), -8.78% and -6.62%; in assay [14] (at 0.5 µM) it was -12.1% (inactive) and -29.4% (inactive); in assay [14] (measured here: with BGB IC20, at 0.5 µM), -30.4% and -34.9%; in [14] (measured here: with BGB IC20, at 5 µM), 11.7% and -2.3%; in assay [14] (measured here: with cisplatin IC20, at 0.5 µM), 2.42% and -41.2%. The inhibition in assay [14] (measured here: with cisplatin IC20, at 5 µM) is 0.587% and 34.7%; in assay [14] (single agent, at 5 µM), -3.92% and 13.4%; in assay [15] (at 0.5 µM), -21.7% (inactive) and -6.11% (inactive); in assay [15] (measured here: BGB combination, at 0.5 µM), -33.8% and -15%; in assay [15] (measured here: BGB combination, at 5 µM) it was 3.84% and 2.53%; in [15] (measured here: cisplatin combination, at 0.5 µM) it was -26.3% and -12.4%. For the same compound, the inhibition in assay [15] (measured here: cisplatin combination, at 5 µM) was 14% and 17.8%; in assay [16] (at 0.5 µM), -21% (inactive) and -15.1% (inactive); in [16] (cisplatin combination, at 0.5 µM), -2.17% and -35.9%; in [16] (cisplatin combination, at 5 µM), -41.8% and -20.7%; in assay [16] (measured here: BGB IC40 combination 0.05 uM, at 0.05 µM) it was -10.5% and -37.9%; in assay [16] (single agent, at 5 µM), -52.9% and -21.2%. Moreover, the inhibition is -27.3% (inactive) and -19.1% (inactive) in assay [17] (at 0.5 µM); -0.537% and -4.06% in assay [17] (cisplatin combo, at 5 µM); -23.2% and -16.9% in assay [17] (measured here: BGB IC40 combination, at 0.05 µM); -19.3% and -17.8% in [17] (measured here: combination with cisplatin, at 0.5 µM); -46.1% and -19.1% in assay [17] (single agent, at 5 µM).
